Test results as given in PubChem BioAssay AID434970 (Sanford-Burnham Center for Chemical Genomics, 2010).
In all, about 11,000 compounds went through this assay and about 310 (2.8%) were called active. Rule as the data show it: active = activity change below about -85%; inactive = the rest. Shown is part of a subset that was picked to be rich in actives. Starred links: 1 amine or outer side, 2 acyl side, 3 side chain; linkers in the order of their positions; H or OH if unused. Positions of bridges follow the written chain, without caps; N, C: chain ends. Non-standard residues stand in square brackets, D forms with d. Residues, ends and D or L forms follow the SMILES beside them. ξ: configuration not given here. hSer(Ph(2-I,4-NO2,6-CO)) = O=C([C@H](CCOc1c(I)cc([N+](=O)[O-])cc1C(=O)[*:3])N[*:1])[*:2]; ξD = NC(CC(=O)O)C(=O)O

system: intestinal alkaline phosphatase [Mus musculus]; assay: activators of mouse IAP, confirmation, biochemical, luminescence, single concentration (AID 434970); details: purified mouse IAP, CDP-Star luminescence, 30 min, at 10 µM; activation factor: measured here: IAP activation factor, stronger effect = higher value; activity change, negative = activation: stronger effect = lower value

| Structure (SMILES) | activation factor | activity change, negative = activation |
| --- | --- | --- |
| FC(F)(F)c1ccc(NC(=S)NC2CCCCC2)cc1 | 1.25 | -24.9% (inactive) |
| Cc1ccc(CNC(=O)c2ccc(NC(=O)CCS(=O)(=O)c3cccs3)cc2)cc1 | 0.978 | 2.15% (inactive) |
| Cc1ccc(C)c(CN2CCC(CNC(=O)Nc3cccc(Cl)c3C)CC2)c1 | 2.47 | -147% (active) |
| O=C(c1ccc(Cn2c(=O)[nH]c3ccccc3c2=O)cc1)N1CCN(c2ccc(F)cc2)CC1 | 1 | 0.05% (inactive) |
| COc1ccc(S(=O)(=O)N(C)C[C@H]2Oc3ccc(NC(=O)Nc4ccccc4)cc3C(=O)N([C@H](C)CO)C[C@@H]2C)cc1 | 2.15 | -115% (active) |
| CC[C@H](C)Cc1cn([C@@H](CCCCNC(=O)OC(C)(C)C)C(=O)NCCCCCCCCCCC(=O)N2CCN(C(=O)OC(C)(C)C)CC2)nn1 | 1.57 | -56.9% (inactive) |
| CC(C)(C)c1ccc(NC(=O)Nc2ccc(F)cc2)cc1 | 1.65 | -65.3% (inactive) |
| CC/C(=N\n1nnnc1Nc1ccccc1)c1ccccc1 | 1.02 | -2.45% (inactive) |
| CC(=O)Nc1ccc(NS(C)(=O)=O)cc1 | 0.891 | 10.9% (inactive) |
| Cc1cc(NC(=O)CSc2ccc(-c3ccccc3)nn2)no1 | 0.978 | 2.15% (inactive) |
| Cc1ccc(-c2noc(CN3CCC(C(N)=O)CC3)n2)cc1 | 0.997 | 0.25% (inactive) |
| Cc1ccc(NC(=O)C2CC(=O)Nc3nc4ccccc4n32)c(C)c1 (stereo unspecified) | 2.57 | -157% (active) |
| CC(=O)c1sc(Nc2nc(C)cc(C)n2)nc1C | 0.928 | 7.2% (inactive) |
| Cc1cccc(NC(=S)NC2CC3CCCC(C2)N3CC(C)C)c1 (stereo unspecified) | 2.45 | -145% (active) |
| O=C(NCc1ccc(Cl)cc1Cl)C1CCN(S(=O)(=O)c2ccc3c(c2)OCCCO3)CC1 | 1.48 | -48.2% (inactive) |
| COc1ccc2c(c1)[nH]c1c(=O)n(CCc3cnc[nH]3)cnc12 | 1.02 | -1.9% (inactive) |
| CC(CN1CCN(C)CC1)OC(=O)c1ccc(Cl)cc1 (stereo unspecified) | 0.929 | 7.05% (inactive) |
| CCOC(=O)/C(C#N)=C\c1ccco1 | 1.12 | -11.7% (inactive) |
| O=C(c1ccc[nH]1)N1O[C@@H]2C=C[C@H]1C2 | 0.951 | 4.9% (inactive) |
| CSc1nc2n(n1)C(c1cccc(F)c1)C(C(=O)Nc1ccc(C)cc1C)=C(C)N2 (stereo unspecified) | 0.93 | 6.95% (inactive) |
| O=C(OCn1nnc2ccccc2c1=O)C1CCN(S(=O)(=O)c2cccs2)CC1 | 0.919 | 8.05% (inactive) |
| COc1cccc(NC(=O)NC2CCCc3ccccc32)c1 (stereo unspecified) | 2.74 | -174% (active) |
| CCOC(=O)N1CCN(C(=O)Cn2c(C)cc3ccccc3c2=O)CC1 | 1.12 | -11.8% (inactive) |
| Cc1cc(C)c2c(n1)nn1c(NCCOCCO)cc(C)nc21 | 0.968 | 3.25% (inactive) |
| Cc1cc(Cn2nc(-c3ccccc3)cc2C(=O)NCc2cccc(Br)c2)on1 | 3.29 | -230% (active) |
| Cc1ccc(SCCNC(=S)Nc2ccc(C)c(C)c2)cc1 | 1.46 | -45.9% (inactive) |

| Structure (SMILES) | activation factor | activity change, negative = activation |
| --- | --- | --- |
| COc1cccc(-c2cc(C(=O)Nc3cc(C)nn3-c3ccccc3)no2)c1 | 1.1 | -10.2% (inactive) |
| Cc1cc(C)cc(NC(=O)Cn2c(-c3ccccc3Cl)nc3ccccc32)c1 | 2.48 | -148% (active) |
| COc1ccccc1CNC(=O)C1(NC(=O)Nc2ccc(C)cc2)CCCCC1 | 3.44 | -244% (active) |
| Cc1ccc(-c2cc(C(F)F)n3ncc(C(=O)N4CCN(c5cccc(C)c5C)CC4)c3n2)cc1 | 0.892 | 10.8% (inactive) |
| Cc1ccc(C(=O)NCC(=O)O)cc1S(=O)(=O)N1CCCCC1 | 0.994 | 0.55% (inactive) |
| O=C(Nc1cccc(-c2cccc(Cl)c2)c1)C1CCN(CC2CCOC2)CC1 (stereo unspecified) | 2.32 | -132% (active) |
| O=C(Cc1cccs1)Nc1nnc(CCc2ccccc2)s1 | 1.15 | -14.7% (inactive) |
| CC(NC(=S)NC1CCC(C(C)(C)C)CC1)c1ccccc1 (stereo unspecified) | 1.7 | -69.9% (inactive) |
| Fc1ccccc1Cn1nnc2c(NCc3ccccn3)ncnc21 | 0.966 | 3.35% (inactive) |
| COC(=O)c1c(NC(=O)c2ccccc2)sc(Cc2ccccc2)c1C | 1 | -0.05% (inactive) |
| CC(NC(=O)Nc1ccc(Cl)cc1)c1ccc2c(c1)OCO2 (stereo unspecified) | 2.53 | -153% (active) |
| CCN(CC)c1ccc(NC(=O)c2cccc(OC)c2)c(C)c1 | 0.97 | 3.05% (inactive) |
| Cc1cccc(-c2noc(CCC(=O)N3CCN(c4cc(C)ccc4C)CC3)n2)c1 | 0.938 | 6.25% (inactive) |
| O=C(Nc1ccc(Br)cc1)Nc1ccccc1Cl | 1.39 | -39.4% (inactive) |
| CC(C)COc1ccc(CNC(=S)NCc2ccccc2)cc1 | 1.12 | -11.7% (inactive) |
| Cc1ccc(NC(=S)NCc2ccccc2)cc1S(=O)(=O)N1CCCCC1 | 2.87 | -187% (active) |
| COc1cc(OC)c2c(-c3ccccc3)cc(=O)oc2c1C(CCN1CCOCC1)c1ccc2c(c1)OCO2 (stereo unspecified) | 0.932 | 6.8% (inactive) |
| CN(C)C(=O)CCc1ccc2c3c([nH]c2c1)[C@]1(C)[C@@H](C(=O)N2CCOCC2)C[C@H](CC(=O)NCCc2ccccn2)C(=O)N1CC3 | 1.02 | -2.25% (inactive) |
| CCC(C)NC(=O)Nc1ccc2c(c1)N(C)C(=O)c1ccccc1S2 (stereo unspecified) | 2 | -100% (active) |
| CN(CC(=O)Nc1cccc(Cl)c1)S(=O)(=O)c1ccc2[nH]c(=O)oc2c1 | 0.26 | 74.1% (inactive) |
| Cc1cc(NC(=O)C2CCN(S(=O)(=O)c3cnc[nH]3)CC2)ccc1Br | 0.935 | 6.5% (inactive) |
| N#CCc1ccc(NC(=O)Nc2cccc3ccccc23)cc1 | 1.89 | -89.1% (inactive) |
| S=C(Nc1cc(Cl)cc(Cl)c1)NC1CCN(Cc2ccccc2)CC1 | 1.54 | -53.5% (inactive) |
| COc1ccc(C2CC(c3cccc(F)c3)=NN2c2ccc(S(N)(=O)=O)cc2)cc1 (stereo unspecified) | 1.67 | -67.2% (inactive) |
| O=C(NC1CCCCC1)N1CCN(c2ccccc2)CC1 | 0.931 | 6.95% (inactive) |
| Cc1cccc(C2=NN(c3ccccc3)[C@@H](C(=O)N3CCOC3=O)[C@@H]2c2ccccc2)c1 | 0.97 | 3% (inactive) |

| Structure (SMILES) | activation factor | activity change, negative = activation |
| --- | --- | --- |
| O=C(Nc1ccccc1)Nc1cccc(C(F)(F)F)c1 | 1.82 | -82.1% (inactive) |
| Cn1c(=O)c2c(nc(NC3CCCCC3)n2CC(O)COc2ccccc2)n(C)c1=O (stereo unspecified) | 1.01 | -0.8% (inactive) |
| O=C(NC1CCCCCCC1)c1cnccn1 | 0.972 | 2.85% (inactive) |
| CN1C(=O)CSc2ccc(NC(=O)NCCC3=CCCCC3)cc21 | 2.22 | -122% (active) |
| C[C@H](CO)N1C[C@H](C)[C@@H](CN(C)S(=O)(=O)c2ccccc2)Oc2ccc(NC(=O)NC3CCCCC3)cc2C1=O | 2.79 | -179% (active) |
| CCC(NC(=O)Nc1cc(OC)c(OC)c(OC)c1)(C(F)(F)F)C(F)(F)F | 1.8 | -80.2% (inactive) |
| O=C(NCCSCc1ccco1)Nc1cc(Cl)cc(Cl)c1 | 1.27 | -27.2% (inactive) |
| CCc1ccc(NC(=S)NC2CC3CCCC(C2)N3Cc2ccccc2)cc1 (stereo unspecified) | 2.7 | -170% (active) |
| CCc1cc(Cn2nc(-c3ccccc3)cc2C(=O)NCc2cccc(C(F)(F)F)c2)on1 | 2.52 | -152% (active) |
| COc1ccc(N2CCN(S(=O)(=O)/C=C/c3ccccc3)CC2)cc1 | 1.07 | -7.05% (inactive) |
| CSc1ccc(CN2CCC(n3nccc3NC(=O)CCCc3ccccc3)CC2)cc1 | 2.27 | -126% (active) |
| Cc1cccc(CCNC(=O)CCc2c(C)nc3ncnn3c2C)c1 | 0.906 | 9.35% (inactive) |
| COc1cccc(NC(=O)NC2CCCCCCC2)c1 | 2.67 | -167% (active) |
| COC(=O)[C@H](Cc1ccc(O)cc1)NC(=O)Cn1cnc2c(NCc3ccccc3)ncnc21 | 1.08 | -8.5% (inactive) |
| Cc1noc(C)c1S(=O)(=O)N(C)C[C@H]1Oc2ccc(NC(=O)NC3CCCCC3)cc2C(=O)N([C@H](C)CO)C[C@@H]1C | 1.82 | -81.5% (inactive) |
| CCCNC(=O)c1csc2c1CCCCC2 | 0.955 | 4.55% (inactive) |
| CCN(CC)C(=O)CSc1nc(-c2cccs2)cc(-c2cccs2)c1C#N | 0.778 | 22.2% (inactive) |
| O=C(NN1C(=O)CSC1=S)C(=O)NN1C(=O)CSC1=S | 0.0825 | 91.8% (inactive) |
| CCOc1ccc(-c2nnc(-c3cccnc3)o2)cc1OCC | 0.916 | 8.35% (inactive) |
| O=C(NCC1CCN(c2ccc(S(=O)(=O)N3CCOCC3)cc2)CC1)Nc1ccccc1 | 1.77 | -77.3% (inactive) |
| C[C@@H]1NC(=O)c2cc([N+](=O)[O-])cc(I)c2OCC[C@@H](C(=O)NC(CC(=O)O)C(N)=O)NC(=O)[C@H](CC(N)=O)NC1=O (stereo partly specified) (AN[hSer(Ph(2-I,4-NO2,6-CO))][ξD]-NH2; lactam N-3) | 1.15 | -14.8% (inactive) |
| S=c1[nH]ncn1/N=C/c1ccc(N2CCOCC2)cc1 | 1 | -0.35% (inactive) |
| Cc1ccc(C)c(CN2CCC(CNC(=O)Nc3ccc(Cl)cc3)CC2)c1 | 2.23 | -123% (active) |
| CNC(=O)CCC(=O)Nc1ccc(C(=O)OC)cc1 | 0.98 | 2.05% (inactive) |
| COC(=O)c1ccc(S(=O)(=O)N2CCCCCC2)cc1 | 0.874 | 12.6% (inactive) |
| CC[C@]12c3[nH]c4ccc(Cl)cc4c3CCN1C(=O)[C@@H](CC(=O)NCCC1=CCCCC1)C[C@@H]2C(=O)N1CCN(C(=O)c2ccco2)CC1 | 1.08 | -8.45% (inactive) |
